Tested on: E18 rat cortical neuron-glia co-culture
Test: myelination (MBP fiber length per Olig2+ nucleus), % of 1 µM DAPT response (DMSO = 0) (% of DAPT); higher = more myelination, active = 50 or more
Conditions: 1 µM; treatment time: 8 days (DIV5-DIV13)
Summary of the method: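 Library compounds at 1 or 5 µM in myelination medium were applied from DIV5 to DIV13 to papain-dissociated E18 rat cortical co-cultures seeded at 20,000 cells/well on poly-d-lysine/laminin 96-well plates. Fixed cells (4 % paraformaldehyde) were immunostained for MBP and Olig2 with DAPI, and four 10X fields were analysed in each duplicate well. Continuous straight MBP fiber length per Olig2+ nucleus was set to 0 for 0.1 % DMSO and to 100 for a 1 µM positive control.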

Structure (SMILES) | myelination
COc1cc2nc(N3CCN(C(=O)c4ccco4)CC3)nc(N)c2cc1OC [Prazosin] | -38.1 (inactive)
COc1cc(C)nc(-n2nc(C)cc2OC)n1 [Epirizole] | -20.5 (inactive)
CCCCC[C@H](O)/C=C/[C@H]1[C@H](O)CC(=O)[C@@H]1CCCCCCC(=O)O [Alprostadil] | -1.94 (inactive)
CC[C@@H](CO)NCCN[C@@H](CC)CO [Ethambutol] | -5.28 (inactive)
CC(=O)Nc1nnc(S(N)(=O)=O)s1 [Acetazolamide] | -4.45 (inactive)

Same assay, conditions: 5 µM; treatment time: 8 days (DIV5-DIV13)

Structure (SMILES) | myelination
Cc1nccn1CC1CCc2c(c3ccccc3n2C)C1=O (stereo not given) [Ondansetron] | -35.8 (inactive)
Cc1ncc([N+](=O)[O-])n1CC(C)O (stereo not given) [Secnidazole] | -18.7 (inactive)
O=C(c1ccc(F)cc1)C1CCN(CCn2c(=S)[nH]c3ccccc3c2=O)CC1 [Altanserin] | -16.1 (inactive)
Cc1onc(-c2ccccc2)c1-c1ccc(S(N)(=O)=O)cc1 [Valdecoxib] | -45.9 (inactive)
NC(=O)OCC(COC(N)=O)c1ccccc1 [Felbamate] | -10.2 (inactive)
Brc1c(NC2=NCCN2)ccc2nccnc12 [Brimonidine] | -32 (inactive)
Cc1ncc([N+](=O)[O-])n1CCO [Metronidazole] | -10.1 (inactive)
CN1CCN(C2=Nc3ccccc3Oc3ccc(Cl)cc32)CC1 [Loxapine] | 4.82 (inactive)
CC(C)(C#N)c1cc(Cn2cncn2)cc(C(C)(C)C#N)c1 [Anastrozole] | -11.9 (inactive)
CN(C)C(=O)C(CCN1CCC(O)(c2ccc(Cl)cc2)CC1)(c1ccccc1)c1ccccc1 [Loperamide] | -21 (inactive)
CC1(C)O[C@@H]2C[C@H]3[C@@H]4C[C@H](F)C5=CC(=O)C=C[C@]5(C)[C@@]4(F)[C@@H](O)C[C@]3(C)[C@]2(C(=O)CO)O1 [Fluocinolone Acetonide] | 6.47 (inactive)
COc1cc(C(=O)NS(=O)(=O)c2ccccc2C)ccc1Cc1cn(C)c2ccc(NC(=O)OC3CCCC3)cc12 [Zafirlukast] | -4.26 (inactive)
CNC[C@H](O)c1ccc(O)c(O)c1 [Epinephrine] | 38.8 (inactive)
NS(=O)(=O)c1cc2c(cc1Cl)NCNS2(=O)=O [Hydrochlorothiazide] | -12.5 (inactive)
Cc1occc(=O)c1O [Maltol] | -13.4 (inactive)
CCCC1O[C@@H]2C[C@H]3[C@@H]4CCC5=CC(=O)C=C[C@]5(C)[C@H]4[C@@H](O)C[C@]3(C)[C@]2(C(=O)CO)O1 (stereo not given in full) [Budesonide] | -18.8 (inactive)
CC(C(=O)O)c1ccc(-c2ccccc2)c(F)c1 (stereo not given) [Flurbiprofen] | -13.6 (inactive)
CN1CCN(C2=Nc3cc(F)ccc3Cc3ccccc32)CC1 [Fluperlapine] | -12.9 (inactive)
CCCCC(=O)O[C@H]1CC[C@H]2[C@@H]3CCc4cc(O)ccc4[C@H]3CC[C@]12C [Estradiol valerate] | 11.9 (inactive)
CC1(C)S[C@@H]2[C@H](NC(=O)[C@H](N)c3ccccc3)C(=O)N2[C@H]1C(=O)O [Ampicillin] | -18.9 (inactive)
CNC(=C[N+](=O)[O-])NCCSCc1csc(CN(C)C)n1 [Nizatidine] | -29.5 (inactive)
Cc1ccc(C)c(OCCCC(C)(C)C(=O)O)c1 [Gemfibrozil] | -7.17 (inactive)
Nc1ccc2cn[nH]c2c1 [6-Aminoindazole] | -11.1 (inactive)
COC(=O)C1=C(C)NC(C)=C(C(=O)OC)C1c1ccccc1[N+](=O)[O-] [Nifedipine] | 10 (inactive)
CCC(=O)NS(=O)(=O)c1ccc(-c2c(-c3ccccc3)noc2C)cc1 [Parecoxib] | 1.22 (inactive)
CCOC(=O)C1=C(C)NC(C)=C(C(=O)OC)C1c1cccc(Cl)c1Cl (stereo not given) [Felodipine] | 8.21 (inactive)
CN1[C@@H]2CC[C@H]1C[C@@H](OC(=O)c1c[nH]c3ccccc13)C2 [Tropisetron] | -53.9 (inactive)
CN1CCC(=C2c3ccccc3CC(=O)c3sccc32)CC1 [Ketotifen] | -13.6 (inactive)
CN1CCN2c3ncccc3Cc3ccccc3C2C1 (stereo not given) [Mirtazapine] | -4.21 (inactive)
NS(=O)(=O)c1cc(C2(O)NC(=O)c3ccccc32)ccc1Cl (stereo not given) [Chlorthalidone] | 7.87 (inactive)

Source: the supplement of paper PMC4840960
